26 molecules from PubChem BioAssay (EPA / NIEHS) can be followed below.

Results filed as inconclusive are left out. Activity calls are given as the source filed them. The calls were made as follows: active = hit-call score of the fitted dose curve at least 0.9, where 1 is the maximum; inconclusive = response in the unintended direction; inactive = score below 0.9.

Read-out in the assay: organic anion transporter (SLCO1B1), SLCO1B1 (gene 10599)
Nature of the assay: CLD_SLCO1B1_6hr: CellzDirect (CLD) Gene Expression Assay for organic anion transporter (SLCO1B1) at 6 hours (AID 2283668).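 Also: active means mRNA induction above DMSO baseline.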 As for the experimental part: CLD_6hr is a cell-based, multiplexed-readout assay that uses hepatocyte, a human liver primary cell, with measurements taken at 6 hours after chemical dosing in a 96-well plate.CLD_SLCO1B1_6hr is one of 16 assay component(s) measured or calculated from the CLD_6hr assay. It is designed to make measurements of mRNA induction, a form of inducible reporter, as detected with chemiluminescence signals by Quantitative Nuclease Protection Assay (qNPA) technology.Data from the assay component CLD_SLCO1B1_6hr was analyzed at the endpoint, CLD_SLCO1B1_6hr, in the positive analysis fitting direction relative to DMSO as the negative control and baseline of activity. Using a type of inducible reporter, gain-of-signal activity can be used to understand changes in the reporter gene as they relate to the gene SLCO1B1. Furthermore, this assay endpoint can be referred to as a primary readout. To generalize the intended target to other relatable targets, this assay endpoint is annotated to the transporter intended target family, where subfamily is organic anion transporter.
Human hepatocyte cultures were treated daily for two consecutive days with fresh dosing solutions containing appropriate concentrations of the 320 ToxCast chemicals (chemical identities were blinded to CellzDirect and other ToxCast collaborators), vehicle control (0.2% DMSO), and positive control inducers as summarized in Table 1. Due to the large number of treatment groups and chemicals examined, the ToxCast chemicals were divided into two groups (spanning two independent cultures of hepatocytes from separate donor preparations (Hu778: ToxCast plates 1 and 2; Hu776: ToxCast plates 3 and 4). Each preparation of human hepatocyte cultures was treated with respective vehicle control, medium only control, set of six positive controls/reference chemicals for the five hepatic receptor pathways, and a subset of eight of the ToxCast chemicals (indoxacarb, pyrithiobac-sodium, norflurazon, cyhalofop-butyl, methomyl, thiram, acetochlor, and propiconazole). These replicate data, coupled with internal replicates designed within the blinded ToxCast chemical library, provided additional data to evaluate interindividual differences between hepatocyte preparations and their potential impact on chemical profiles.Cell morphology and integrity were evaluated using phase-contrast microscopy as an indicator of hepatocyte cell health (Tyson & Green, 1987). Cultures for each treatment group (i.e., media, vehicle [0.2% DMSO], positive control inducers [multiple concentrations], and the ToxCast chemicals [multiple concentrations]) were observed and cell morphology was assessed relative to vehicle control cultures at each harvest time point (0, 6, 24, or 48 h). […] Images were evaluated at the conclusion of the study to assess changes in cell integrity and account for the effects of chemical exposure on uncharacteristic changes in concentration-dependent gene expression profiles. The results from these determinations of apparent cytotoxicity were annotated (yes/no) alongside the corresponding qNPA data for reference.At the conclusion of each treatment period, hepatocyte cultures (96-well) were washed with 1 volume of HBSS, lysed by addition of 25 ul ArrayPlate lysis buffer (HTG, Tucson, AZ), and 70 ul/well of Denaturation Oil, denatured by incubation at 95C for 10 min, and frozen at approximately -70C until analysis by nuclease protection assay (qNPA) (Roberts et al., 2007). For qNPA analysis, cell lysates were thawed at 50C for approximately 30 min, qNPA probes were added, and samples were incubated at 95C for 10 min to begin the detection process by denaturing the target RNA, dissociating the duplexes and secondary structure hybridization. At the conclusion of the hybridization period, S1 nuclease reagent was added to each sample to digest all nonprotected nucleotides at 50C for 60-90 min. […]
For the molecule `CCC(O)=C1C(=O)CC(C(=O)O)CC1=O` (stereo unspecified), the molecule was classed as inactive. In the case of `CCCN(CCC)c1c([N+](=O)[O-])cc(C(F)(F)F)c(N)c1[N+](=O)[O-]` it was “inactive”; in that of `CCOC(=O)C(C)Oc1ccc(Oc2nc3ccc(Cl)cc3o2)cc1` (stereo unspecified), “inactive”; in that of `COc1c(Cl)ccc(Cl)c1C(=O)O`, “inactive”. The value for `COC(=O)c1cccc(C)c1S(=O)(=O)NC(=O)Nc1nc(OCC(F)(F)F)nc(N(C)C)n1` was “inactive”; that for `CC1(C)C(C=C(Cl)Cl)C1C(=O)OCc1cccc(Oc2ccccc2)c1` (stereo unspecified) was “inactive”. As to `c1ccc(Nc2ccccc2)cc1`, the result was inactive. In the case of `COc1nc(C)nc(NC(=O)NS(=O)(=O)c2ccccc2OCCCl)n1` it was “inactive”; in that of `O=C(Nc1ccc([N+](=O)[O-])cc1Cl)c1cc(Cl)ccc1O`, “inactive”; in that of `CCOC(=O)[C@H](C)Oc1ccc(Oc2nc3ccc(Cl)cc3o2)cc1`, “inactive”. In the case of `CCCCOC(=O)C(C)Oc1ccc(Oc2ccc(C(F)(F)F)cn2)cc1` (stereo unspecified) it was “inactive”; in that of `COC(=O)c1ccccc1S(=O)(=O)NC(=O)Nc1nc(OC(F)F)cc(OC(F)F)n1`, “inactive”. With `CCCN(CCC)C(=O)SCC`, the outcome was inactive. In the case of `CCOC(=O)NCCOc1ccc(Oc2ccccc2)cc1` it was “inactive”; in that of `CCCOC(=O)c1ccc(C(=O)OCCC)nc1`, “inactive”. In the case of `S=C(S)NCCNC(=S)S.[Mn+2].[S-]C([S-])=NCCN=C([S-])[S-].[Zn+2]` it was “inactive”.

As for `CCSC(=O)N(CC(C)C)CC(C)C`, the call was inactive. In the case of `COC(=O)c1ccc(I)cc1S(=O)(=O)NC(=O)Nc1nc(C)nc(OC)n1` it was “inactive”. The value for `CCC(C)OC(=O)N1CCCCC1CCO` (stereo unspecified) was “inactive”; that for `OB(O)O` was “inactive”; that for `CCCCC(CC)COC(=O)c1ccccc1C(=O)O` (stereo unspecified) was “inactive”. The value for `COC(=O)c1ccc(CNS(C)(=O)=O)cc1S(=O)(=O)NC(=O)Nc1nc(OC)cc(OC)n1` was “inactive”; that for `CCN(CC)C(=O)c1cccc(C)c1` was “inactive”; that for `C#CCOC(=O)[C@@H](C)Oc1ccc(Oc2ncc(Cl)cc2F)cc1` was “inactive”. As for `C=CCOC(Cn1ccnc1)c1ccc(Cl)cc1Cl` (stereo unspecified), the molecule was classed as inactive. Regarding `S=C([S-])NCCNC(=S)[S-].[Mn+2]`, the molecule was called inactive.
